Results: PubChem BioAssay (EPA / NIEHS)
Results filed as inconclusive are left out. Calls of active or inactive are those of the source. The calls were made as follows: active = hit-call score of the fitted dose curve at least 0.9, where 1 is the maximum; inconclusive = response in the unintended direction; inactive = score below 0.9.

Target: human Peripheral-type Benzodiazepine Receptor (PBR), TSPO (gene 706) (UniProt P30536)
Sequence (P30536 whole entry, looked up): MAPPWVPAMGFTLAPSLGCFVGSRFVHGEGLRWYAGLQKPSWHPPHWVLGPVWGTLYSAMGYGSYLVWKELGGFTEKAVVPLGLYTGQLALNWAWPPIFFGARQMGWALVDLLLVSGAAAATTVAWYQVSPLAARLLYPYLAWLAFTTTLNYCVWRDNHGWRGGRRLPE
Test: NVS_MP_hPBR: NovaScreen (NVS) Membrane Protein Assay for human Peripheral-type Benzodiazepine Receptor (PBR) (AID 2283331);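 also: hits reduce radioligand binding relative to DMSO baseline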
In short: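 Scintillation counts of filter-bound radioligand served as read-out after 1 h chemical dosing of human colonic membrane preparations. Activity was scored as signal loss against DMSO; initial duplicates at 25 uM, confirmatory concentration series afterward.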
With `C=C(C)[C@H]1CC=C(C)C(=O)C1` the AC50 was 25 µM (active).
In the case of `Cc1cc(=O)oc2cc(N(C)C)ccc12`, the AC50 is reported as 6.09 µM (active).
In the case of `CCOc1ccc(N=Nc2ccc(C=Cc3ccc(N=Nc4ccc(OCC)cc4)cc3S(=O)(=O)O)c(S(=O)(=O)O)c2)cc1`, the AC50 is reported as 0.00187 µM (active).
With `CC(C)(C)CC(C)(C)c1ccc(OCCOCC[N+](C)(C)Cc2ccccc2)cc1` the outcome was “inactive”.
For `Nc1ccc2cc(S(=O)(=O)O)cc(O)c2c1N=Nc1ccccc1C(F)(F)F`, the AC50 was 1.16 µM (active).
In the case of `CCCCC(CC)COC(=O)c1ccc(O)cc1` (stereo unspecified), the AC50 is reported as 2.71 µM (active).
For `COc1ccc(CCN2CCC(Nc3nc4ccccc4n3Cc3ccc(F)cc3)CC2)cc1`, the outcome was “inactive”.
In the case of `CS(=O)(=O)OCCCCOS(C)(=O)=O`, the outcome is reported as “inactive”.
In the case of `C=CC(=O)OCCCC`, the outcome is reported as “inactive”.

Target: rat Peripheral-type Benzodiazepine Receptor (PBR), Tspo (gene 24230) (UniProt P16257)
Sequence (P16257 whole entry, looked up): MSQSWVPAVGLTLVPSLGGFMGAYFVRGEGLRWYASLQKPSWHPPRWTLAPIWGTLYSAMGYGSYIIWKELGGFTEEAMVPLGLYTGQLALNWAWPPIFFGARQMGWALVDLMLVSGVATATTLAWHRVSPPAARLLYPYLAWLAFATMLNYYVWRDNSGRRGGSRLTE
Test: NVS_MP_rPBR: NovaScreen (NVS) Membrane Protein Assay for rat Peripheral-type Benzodiazepine Receptor (PBR) (AID 2283335)
In short: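 Radioligand displacement, rat kidney membrane prep, 1 h exposure, filter-based scintillation read; DMSO baseline, loss-of-signal scored. Primary screen at 25 uM in duplicate, actives followed up in concentration series.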
With `Cc1cc(=O)oc2cc(N(C)C)ccc12` the AC50 was 25 µM (active).
In the case of `CCOc1ccc(N=Nc2ccc(C=Cc3ccc(N=Nc4ccc(OCC)cc4)cc3S(=O)(=O)O)c(S(=O)(=O)O)c2)cc1`, the AC50 is reported as 5.82 µM (active).
With `Nc1ccc2cc(S(=O)(=O)O)cc(O)c2c1N=Nc1ccccc1C(F)(F)F` the AC50 was 5.02 µM (active).
In the case of `CCCCC(CC)COC(=O)c1ccc(O)cc1` (stereo unspecified), the AC50 is reported as 1.23 µM (active).
For `CN(C)C(=S)SC(=S)N(C)C`, the outcome was “inactive”.
In the case of `CS(=O)(=O)OCCCCOS(C)(=O)=O`, the outcome is reported as “inactive”.
For `C=CC(=O)OCCCC`, the outcome was “inactive”.
With `CCCCC(CC)COC(C)=O` (stereo unspecified) the outcome was “inactive”.

Test system: not listed separately
Test: NVS_IC_rCaBTZCHL: NovaScreen (NVS) Ion Channel Assay for Calcium Channel, Type L, Benzothiazepine Site (CaBTZCHL) (AID 2283337)
Method: NVS_IC_rCaBTZCHL is a biochemical, single-readout assay that uses extracted gene-proteins from Rat cortical membranes in a tissue-based cell-free assay. Measurements were taken 1.5 hours after chemical dosing in a 48-well plate.NVS_IC_rCaBTZCHL is one of one assay component(s) measured or calculated from the NVS_IC_rCaBTZCHL assay. It is designed to make measurements of radioligand binding, a form of binding reporter, as detected with scintillation counting signals by Filter-based radiodetection technology.Data from the assay component NVS_IC_rCaBTZCHL was analyzed into 1 assay endpoint. This assay endpoint, NVS_IC_rCaBTZCHL, was analyzed in the positive analysis fitting direction relative to DMSO as the negative control and baseline of activity. Using a type of binding reporter, loss-of-signal activity can be used to understand changes in the binding as they relate to the gene Cacna1a. Furthermore, this assay endpoint can be referred to as a primary readout, because the performed assay has only produced 1 assay endpoint. To generalize the intended target to other relatable targets, this assay endpoint is annotated to the ion channel intended target family, where the subfamily is calcium channel.
Binding assays used specific radioligands (tritiated, iodinated) with non-radioactive competitive displacement ligands in agonist or antagonist protocols (as indicated) and various reference compounds and inhibitors to titrate specific binding to receptors and transporters. Most enzyme assays (CYPs, kinases, phosphatases, proteases, HDACs) used recombinant protein and specific substrates (fluorescence mostly, some colorimetric and radioactive) and inhibitors, followed by a biochemical separation of substrate and product. All assays for the biochemical HTS were initially run in duplicate at a single concentration (10 uM for CYP450 assays and 25 uM for all others). […] Each assay was run with positive and negative controls, and concurrent controls on every plate. The follow-up (secondary) screen tested active chemical-pairs in concentration series, as well as a few additional assays not tested in the primary screen, some selected negative inactives, and several cases re-run in the concentration series for confirmatory purposes.
With `CC(C)(C)CC(C)(C)c1ccc(OCCOCC[N+](C)(C)Cc2ccccc2)cc1` the AC50 was 2.81 µM (active).
For `CCCCOC(=O)CCCCCCCC(=O)OCCCC`, the outcome was “inactive”.
For `COc1ccc(CCN2CCC(Nc3nc4ccccc4n3Cc3ccc(F)cc3)CC2)cc1`, the AC50 was 2.18 µM (active).
With `CN(c1nccc(=O)[nH]1)C1CCN(c2nc3ccccc3n2Cc2ccc(F)cc2)CC1` the outcome was “inactive”.

Target: chimpanzee Androgen Receptor (AR), AR (gene 747460) (UniProt O97775)
Sequence (O97775 whole entry, looked up): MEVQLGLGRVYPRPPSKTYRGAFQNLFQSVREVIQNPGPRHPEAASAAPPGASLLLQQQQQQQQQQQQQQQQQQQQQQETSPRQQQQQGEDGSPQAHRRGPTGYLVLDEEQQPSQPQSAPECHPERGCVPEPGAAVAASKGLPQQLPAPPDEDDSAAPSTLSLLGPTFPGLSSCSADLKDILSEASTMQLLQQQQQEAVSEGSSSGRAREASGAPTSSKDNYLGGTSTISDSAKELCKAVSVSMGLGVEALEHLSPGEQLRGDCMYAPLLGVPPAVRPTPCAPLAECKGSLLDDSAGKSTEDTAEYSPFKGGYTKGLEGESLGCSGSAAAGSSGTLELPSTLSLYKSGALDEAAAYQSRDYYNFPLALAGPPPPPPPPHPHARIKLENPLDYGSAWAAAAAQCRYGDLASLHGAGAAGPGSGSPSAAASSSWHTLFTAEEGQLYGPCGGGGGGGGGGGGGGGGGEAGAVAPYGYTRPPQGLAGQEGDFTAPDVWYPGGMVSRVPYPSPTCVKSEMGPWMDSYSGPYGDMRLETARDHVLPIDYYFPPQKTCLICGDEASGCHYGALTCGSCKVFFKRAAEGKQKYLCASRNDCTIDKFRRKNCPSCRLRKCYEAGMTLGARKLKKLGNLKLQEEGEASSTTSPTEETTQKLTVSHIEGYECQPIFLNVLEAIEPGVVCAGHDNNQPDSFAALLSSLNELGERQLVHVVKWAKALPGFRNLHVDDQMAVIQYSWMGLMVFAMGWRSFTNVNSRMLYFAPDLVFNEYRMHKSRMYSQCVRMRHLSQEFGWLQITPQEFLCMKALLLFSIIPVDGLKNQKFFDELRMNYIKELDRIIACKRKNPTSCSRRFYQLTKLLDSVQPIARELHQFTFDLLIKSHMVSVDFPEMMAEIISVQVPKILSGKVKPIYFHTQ
Test: NVS_NR_cAR: NovaScreen (NVS) Nuclear Receptor Binding Assay for chimpanzee Androgen Receptor (AR) (AID 2283346);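 also: radioligand displacement from AR measured by scintillation counting in a cell-free assay; a loss of bound radioligand signal versus DMSO counts as binding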
In short: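 Cell-free competition binding with insect-cell (Sf9/Sf21) extracted chimpanzee AR; scintillation signal from lysate at 72 h. Screened in duplicate at 25 uM, then concentration-response for actives; fitting relative to DMSO.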
In the case of `OCc1cccc(Oc2ccccc2)c1`, the AC50 is reported as 25 µM (active).
With `COc1ccc(OC)c(N=Nc2c(O)ccc3ccccc23)c1` the AC50 was 2.85 µM (active).
For `C=C(C)[C@H]1CC=C(C)C(=O)C1`, the outcome was “inactive”.
In the case of `CCOC(=O)c1ccc(N)cc1`, the outcome is reported as “inactive”.
With `C=C1CC[C@H](O)C/C1=C/C=C1\CCC[C@]2(C)[C@@H]([C@H](C)/C=C/[C@H](C)C(C)C)CC[C@@H]12` the AC50 was 28.4 µM (active).
For `Cc1cc(=O)oc2cc(N(C)C)ccc12`, the AC50 was 6.8 µM (active).
In the case of `CCOc1ccc(N=Nc2ccc(C=Cc3ccc(N=Nc4ccc(OCC)cc4)cc3S(=O)(=O)O)c(S(=O)(=O)O)c2)cc1`, the AC50 is reported as 17.7 µM (active).
In the case of `BrCc1cccc(Oc2ccccc2)c1`, the AC50 is reported as 25 µM (active).
In the case of `Nc1ccc(N)c2c1C(=O)c1ccccc1C2=O`, the outcome is reported as “inactive”.
With `O=C(Nc1ccc2c(O)c(N=Nc3ccc(N=Nc4ccc(S(=O)(=O)O)cc4)cc3)c(S(=O)(=O)O)cc2c1)c1ccccc1` the AC50 was 40.6 µM (active).
For `Oc1ccc2cc(SSc3ccc4cc(O)ccc4c3)ccc2c1`, the AC50 was 31.9 µM (active).
With `Nc1ccccc1[N+](=O)[O-]` the outcome was “inactive”.
In the case of `Oc1c(Cl)cc(Cl)c(Cl)c1Cc1c(O)c(Cl)cc(Cl)c1Cl`, the AC50 is reported as 5 µM (active).
With `CCc1cc(C(C)(C)C)c(O)c(C(C)(C)C)c1` the outcome was “inactive”.

Target: Estrogen receptor (Homo sapiens) (UniProt P03372)
Sequence (P03372 whole entry, looked up, the tested form may be a part): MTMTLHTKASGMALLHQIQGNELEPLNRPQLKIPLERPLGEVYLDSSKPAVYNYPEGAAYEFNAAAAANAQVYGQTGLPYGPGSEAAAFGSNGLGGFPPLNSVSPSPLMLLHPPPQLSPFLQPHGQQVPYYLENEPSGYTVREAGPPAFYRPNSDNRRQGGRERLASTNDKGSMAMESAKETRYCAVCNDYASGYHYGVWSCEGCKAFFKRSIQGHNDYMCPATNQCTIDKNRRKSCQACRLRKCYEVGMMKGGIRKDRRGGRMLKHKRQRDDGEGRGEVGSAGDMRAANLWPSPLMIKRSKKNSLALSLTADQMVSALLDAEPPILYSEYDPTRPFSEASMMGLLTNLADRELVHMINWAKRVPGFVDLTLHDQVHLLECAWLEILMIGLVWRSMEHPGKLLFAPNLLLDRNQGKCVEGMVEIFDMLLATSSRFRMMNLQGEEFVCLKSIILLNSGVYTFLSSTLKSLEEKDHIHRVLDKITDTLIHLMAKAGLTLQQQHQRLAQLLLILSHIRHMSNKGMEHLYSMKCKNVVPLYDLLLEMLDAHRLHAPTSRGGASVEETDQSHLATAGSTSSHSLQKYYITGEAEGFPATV
Test: OT_ER_ERaERa_1440: Odyssey Thera (OT) 24-hour HEK293T Protein-Complementation Assay for Estrogen Receptor-alpha/-alpha Homodimer (AID 2283349);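 also: hits raise fluorescence above DMSO for agonists and antagonists alike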
In short: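 Protein-fragment complementation between two human ERα ligand-binding domains (aa 310-547) in stably transfected HEK293T cells was monitored after 24 h treatment, using fluorescence intensity relative to vehicle controls.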
For `O=C(Nc1ccc2c(O)c(N=Nc3ccc(N=Nc4ccc(S(=O)(=O)O)cc4)cc3)c(S(=O)(=O)O)cc2c1)c1ccccc1`, the outcome was “inactive”.
With `CC(C)NCC(O)COc1ccc(CC(N)=O)cc1` (stereo unspecified) the outcome was “inactive”.
With `OCC(O)c1ccccc1` (stereo unspecified) the outcome was “inactive”.
With `CC(C)CCCCCCc1ccc(OCCOCCO)cc1` the outcome was “inactive”.
With `CS(=O)(=O)OCCCCOS(C)(=O)=O` the outcome was “inactive”.

Target: Estrogen receptor (Homo sapiens) (UniProt P03372)
Test: OT_ER_ERaERa_0480: Odyssey Thera (OT) 8-hour HEK293T Protein-Complementation Assay for Estrogen Receptor-alpha/-alpha Homodimer (AID 2283351);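 also: rise in fluorescence from reassembled reporter fragments on ERα LBD homodimer in nucleus or whole cell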
In short: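 Binding reporter in which dimerisation of ERα LBD (aa 310-547) fusions reconstitutes a fluorescent reporter in HEK293T cells. Compounds incubated 8 h; mean fluorescence intensity increase versus DMSO scored.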
In the case of `O=C(Nc1ccc2c(O)c(N=Nc3ccc(N=Nc4ccc(S(=O)(=O)O)cc4)cc3)c(S(=O)(=O)O)cc2c1)c1ccccc1`, the outcome is reported as “inactive”.
For `CC(C)NCC(O)COc1ccc(CC(N)=O)cc1` (stereo unspecified), the outcome was “inactive”.
For `OCC(O)c1ccccc1` (stereo unspecified), the outcome was “inactive”.
In the case of `CC(C)CCCCCCc1ccc(OCCOCCO)cc1`, the outcome is reported as “inactive”.
For `CS(=O)(=O)OCCCCOS(C)(=O)=O`, the outcome was “inactive”.

Target: Androgen Receptor/SRC-1 Co-activator, AR (gene 367) (UniProt P10275)
Sequence (P10275 whole entry, looked up): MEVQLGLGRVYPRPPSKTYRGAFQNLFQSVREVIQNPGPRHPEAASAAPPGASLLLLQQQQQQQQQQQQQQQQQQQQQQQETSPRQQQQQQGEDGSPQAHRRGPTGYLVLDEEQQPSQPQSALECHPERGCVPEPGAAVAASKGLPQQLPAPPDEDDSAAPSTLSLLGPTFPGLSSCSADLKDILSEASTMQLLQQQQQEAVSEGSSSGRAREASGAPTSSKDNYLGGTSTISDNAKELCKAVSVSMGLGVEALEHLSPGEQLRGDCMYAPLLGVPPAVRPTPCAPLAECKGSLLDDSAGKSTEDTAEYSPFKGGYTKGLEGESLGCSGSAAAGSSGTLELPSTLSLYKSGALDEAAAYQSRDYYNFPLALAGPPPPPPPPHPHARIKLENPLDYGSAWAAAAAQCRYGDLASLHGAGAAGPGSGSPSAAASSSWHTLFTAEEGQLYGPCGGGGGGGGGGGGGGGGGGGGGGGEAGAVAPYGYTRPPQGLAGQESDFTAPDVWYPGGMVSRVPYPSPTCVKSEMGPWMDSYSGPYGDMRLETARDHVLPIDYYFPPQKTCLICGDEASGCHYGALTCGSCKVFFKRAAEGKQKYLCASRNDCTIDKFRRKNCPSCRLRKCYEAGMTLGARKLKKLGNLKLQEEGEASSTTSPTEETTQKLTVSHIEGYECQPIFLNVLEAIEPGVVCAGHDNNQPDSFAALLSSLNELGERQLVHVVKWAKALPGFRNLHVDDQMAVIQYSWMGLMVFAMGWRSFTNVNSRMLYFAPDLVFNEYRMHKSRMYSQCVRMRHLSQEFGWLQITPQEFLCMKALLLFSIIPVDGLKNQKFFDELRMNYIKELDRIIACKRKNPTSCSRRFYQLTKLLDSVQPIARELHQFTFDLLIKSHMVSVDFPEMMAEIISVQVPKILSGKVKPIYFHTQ
Test: OT_AR_ARSRC1_0960: Odyssey Thera (OT) 16-hour HEK293T Protein-Complementation Assay for Androgen Receptor/SRC-1 Co-activator (AID 2283353);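 also: actives raise the signal above DMSO so potency reflects increased AR and SRC-1 complex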
In short: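 Interaction of AR with SRC-1 was followed by YFP fragment complementation in HEK293T cells after 16 h of dosing. Gain of nuclear-over-cytoplasmic 488 nm fluorescence against DMSO controls defined activity.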
With `OCc1cccc(Oc2ccccc2)c1` the outcome was “inactive”.
With `CC1CCC(C(C)C)C(O)C1` (stereo unspecified) the outcome was “inactive”.
With `CCCCCCCCCCCCCC(=O)OCC(O)CO` (stereo unspecified) the outcome was “inactive”.
With `BrCc1cccc(Oc2ccccc2)c1` the outcome was “inactive”.
In the case of `Nc1ccc(N)c2c1C(=O)c1ccccc1C2=O`, the AC50 is reported as 35.3 µM (active).
With `CCc1ccc(O)cc1` the outcome was “inactive”.
With `C[C@H]1O[C@@H](O[C@H]2[C@@H](O)C[C@H](O[C@H]3[C@@H](O)C[C@H](O[C@H]4CC[C@@]5(C)[C@H](CC[C@@H]6[C@@H]5C[C@@H](O)[C@]5(C)[C@@H](C7=CC(=O)OC7)CC[C@]65O)C4)O[C@@H]3C)O[C@@H]2C)C[C@H](O)[C@@H]1O` the AC50 was 0.118 µM (active).
For `CCCCC1CCC(O)CC1` (stereo unspecified), the outcome was “inactive”.
For `CC(C)CCCCCCc1ccc(OCCOCCO)cc1`, the outcome was “inactive”.
In the case of `CCc1cc(Cc2cc(CC)cc(C(C)(C)C)c2O)c(O)c(C(C)(C)C)c1`, the AC50 is reported as 10.7 µM (active).
For `CC(=O)O[C@@H]1CC2CCC1(C)C2(C)C` (stereo partly specified), the outcome was “inactive”.
